SMILES strings stand for the structures. The campaign covered roughly 360,000 compounds. About 11,000 (3.1%) were called active. Not shown: some 2% with an inconclusive outcome. No stated cut-off is given here; in the data, active means fluorescence intensity above about 16000; inconclusive means no clear call, values can overlap the other calls; inactive means below that. The entries come from a sample that favours actives as a whole.

The test is described as follows: counter-screen for toxin protease inhibitors: compound fluorescence, primary screen, artefact control for toxin protease inhibitor project, biochemical, multiplex microsphere, HTS (AID 624483). The note with it: compound autofluorescence counterscreen, microsphere flow cytometry; hits give high values. On the technique in general: Counterscreens check selectivity or assay interference.
Turning to `CCOC(=O)C(Sc1ncc(C#N)c(N)n1)C(C)C` (stereo not drawn), the fluorescence intensity was 2490 (inactive).

For `CCOc1ccc(OCC)c(NC(=O)C(NS(=O)(=O)c2ccc3c(c2)oc(=O)n3C)C(C)C)c1` (stereo not drawn), the fluorescence intensity is 20600 (active). To `Fc1ccc(N2N=C(c3cccs3)CC2c2ccco2)c(F)c1` (stereo not drawn) belongs 20900 (active); to `Cc1cc(C)cc(NC(=O)CN2C(=O)c3ccccc3C2=O)c1`, 4110 (inactive). Turning to `COc1cccc(CN(C)C(=O)CC[C@H]2O[C@@H](n3cnc4c(NC(=O)c5ccccc5)ncnc43)[C@H](O)[C@@H]2O)c1`, the fluorescence intensity is 5840 (inactive).

As for `CC(C)(C)c1ccc(CN2C(=O)c3ccccc3S2(=O)=O)cc1`, the fluorescence intensity was 3970 (inactive). To `CCNC(=O)c1cc2c(c(-c3cccc(-c4cncnc4)c3)n1)[C@H](CCO)N(C(C)=O)C2` belongs 6050 (inactive); to `CCOc1ccc(-c2n[nH]c(=S)n2/N=C/c2cc3c(cc2[N+](=O)[O-])OCO3)cc1`, 7340 (inactive); to `CCOC(=O)[C@]12CCCC=C1N(Cc1ccc(Cl)cc1Cl)C(=O)[C@H](CC(=O)N1CCCCC1)C2`, 6000 (inactive). As to `CCc1nc2c(OCCOc3ccc(F)cc3)cccn2c1N(C)C(=O)c1ccccc1F`, the fluorescence intensity was 3010 (inactive). Then `CCCCOc1ccc(Cl)cc1CSc1nncn1N`, with 20700 (active); and `O=C1C(Sc2cccc(F)c2)=C[C@@]2(O)CC[C@@H](O)[C@]1(Sc1cccc(F)c1)[C@H]2O`, with 5520 (inactive); and `CC(Oc1ccc(Cl)cc1)C(=O)OCC(=O)Nc1ncc(Cl)cc1Cl` (stereo not drawn), with 2090 (inactive). To `CC(=O)c1cccc(NC(=O)[C@@H](NC(N)=O)C(C)C)c1` belongs 3400 (inactive); to `CC(C)Cc1ccc(-c2cc3nc(NCc4cccc(Cl)c4)ccn3n2)cc1`, 3700 (inactive); to `O=C(NCc1ccccc1Cl)C1CCN(S(=O)(=O)c2cccc3nonc23)CC1`, 3550 (inactive).

Regarding `CCCn1nc(C(=O)N2CCCc3ccccc32)c2ccccc2c1=O`, the fluorescence intensity was 4370 (inactive). Then `CCN(CC(=O)Nc1c(F)cccc1F)C(=O)c1cnc(C)cn1`, with 4920 (inactive). Then `CCn1c(CSCc2c(Cl)cccc2Cl)n[nH]c1=S`, with 5080 (inactive); and `O=C(C[n+]1ccc2c(c1)nnn2-c1ccccc1)c1ccc(Cl)cc1`, with 5380 (inactive). To `CC(C)(C)NC(=O)COc1ccc(CNc2ccc3[nH]c(=O)[nH]c3c2)cc1` belongs 22600 (active); to `FC(F)(F)Oc1ccccc1C(c1nnnn1C1CCCCC1)N1CCN(C/C=C/c2ccccc2)CC1` (stereo not drawn), 4590 (inactive); to `CC(=O)c1c(C)oc2ccc(NS(=O)(=O)c3ccccc3)cc12`, 5190 (inactive).

In the case of `CC(C)C(=O)N1c2ccccc2NC2=C(C(=O)CCC2)C1c1ccc(N(C)C)cc1` (stereo not drawn), the fluorescence intensity is 3590 (inactive). To `CC1CC(C)CN(CCCNC(=O)c2csc3c2CCCCC3)C1` (stereo not drawn) belongs 5260 (inactive).

Regarding `O=S(=O)(NC1CC1)c1ccc2c3c(cccc13)CC2`, the fluorescence intensity was 4730 (inactive). `O=C(COC(=O)Cc1ccccc1F)NNC(=O)c1ccc(Cl)cc1`: the fluorescence intensity was 5990 (inactive). For `Cc1c(Cl)cccc1NC(=S)NCC(O)c1ccccc1` (stereo not drawn), the fluorescence intensity was 2920 (inactive). To `Cc1cc(N2CCN(c3ccc(F)cc3)CC2)n2ncnc2n1` belongs 3960 (inactive); to `CCc1nc2ccc(C(=O)NC3CCN(Cc4ccccc4)CC3)cn2c1N(C)CCN1CCOCC1`, 3530 (inactive). As to `O=C(Cc1ccc(Br)cc1)NCCN1CCOCC1`, the fluorescence intensity is 4390 (inactive). Then `CN(Cc1ccccc1F)c1cc2c(c3c1ccn3C)C1CCC2O1` (stereo not drawn), with 5510 (inactive); and `COCOc1cccc(CN2CCC(C)(Oc3ccc(SC)cc3)C2)c1` (stereo not drawn), with 3010 (inactive). For `CSc1ccc(CN2CCC2(C)C(=O)Nc2ccc(C)c(O)c2)cc1` (stereo not drawn), the fluorescence intensity is 3540 (inactive). For `CCOC(=O)c1cnn(Cc2ccccc2Cl)c1N`, the fluorescence intensity is 24600 (active). Turning to `CC(C)OC(=O)CN1C(=O)C(=O)c2ccccc21`, the fluorescence intensity is 22400 (active).

For `Cc1ccc(N(CC(=O)Nc2cccc(N(C)S(C)(=O)=O)c2)S(C)(=O)=O)cc1`, the fluorescence intensity is 24500 (active). Regarding `C=C(Br)Cn1c(CCCC)nc2ccccc21`, the fluorescence intensity was 3410 (inactive). Then `CC(=O)Nc1cnc(-c2ccc(O)cc2C)cn1`, with 3960 (inactive). Then `O=C(Nc1c(-c2ccccc2)nc2c(Br)cc(Br)cn12)c1ccco1`, with 3100 (inactive). Then `CNC(=S)N1N=C(c2ccccc2)CC1c1ccc(Br)cc1` (stereo not drawn), with 23900 (active).

With `Nc1[nH]c(C(=O)c2ccccc2)c(-c2ccncc2)c1C(=O)NCc1cccc2ccccc12`, the fluorescence intensity was 5030 (inactive). To `Cc1ccc(NS(=O)(=O)c2ccc(C(C)(C)C)cc2)cn1` belongs 3470 (inactive). With `CC(C)(C)S(=O)(=O)N1Cc2cc(CO)cc(CCO)c2[C@H]1CCO`, the fluorescence intensity was 3670 (inactive). To `CCOn1c(SC(C)C)nc2ccccc2c1=O` belongs 10100 (inactive); to `O=C1NC(O)CCN1C1CC(O)C(CO)O1` (stereo not drawn), 6570 (inactive). Then `Cn1cc(CCC(=O)NCc2ccc3c(c2)OCO3)c2ccccc21`, with 22500 (active); and `C=C(C)CNC(=S)Nc1ccc(S(=O)(=O)Nc2cnc3ccccc3n2)cc1`, with 4200 (inactive). To `Cc1ccc(SCCSc2ncccn2)cc1` belongs 4180 (inactive); to `C=C(C)CNC(=S)/N=c1\scc(C)n1CC`, 8000 (inactive); to `Cc1ccc(NC(=O)c2ccc(S(=O)(=O)NCC3CCCO3)cc2)cc1C` (stereo not drawn), 4660 (inactive).

In the case of `CC(OC(=O)c1ccc(NS(=O)(=O)c2ccc3[nH]c(=O)[nH]c3c2)cc1)C(=O)Nc1cccc(Cl)c1Cl` (stereo not drawn), the fluorescence intensity is 3440 (inactive).

For the compound `CC(=O)c1ccc(NC(=O)CSc2nc3ccccc3c(=O)n2CCCN2CCOCC2)cc1`, the fluorescence intensity is 3650 (inactive). For the compound `NCCCNC(=S)NCCCN(Cc1ccc(Cl)cc1)c1ccc(Br)cn1`, the fluorescence intensity is 3820 (inactive). Then `CC(=O)c1c(Nc2ccccc2)sc(C(=O)c2ccccc2)c1C`, with 2060 (inactive); and `Clc1ccc(CSc2nnc3c(n2)[nH]c2ccccc23)cc1`, with 3690 (inactive); and `CCN(CC)CC1(O)CCN(C(=O)c2ccc(Cl)c(Cl)c2)CC1`, with 4500 (inactive).

Take `CCCC(NS(=O)(=O)c1ccc(OC)cc1)C(=O)O` (stereo not drawn): the fluorescence intensity was 20900 (active). Then `CCCCCCOC(=O)NCC(O)c1ccccc1` (stereo not drawn), with 17600 (active); and `CCOC(=O)c1[nH]c(C)c(C(=O)OCC(=O)N2c3ccccc3CC2C)c1C` (stereo not drawn), with 19700 (active); and `Cc1ccc(NC(=O)C(=O)NCc2ccco2)c(C)c1`, with 4600 (inactive). Then `OC[C@@H]1CN(C2CCCC2)C[C@H](n2cnc3c(NC4CCC4)ncnc32)O1`, with 2860 (inactive); and `CCCCCc1c(Cc2ccccc2)ncn1CCc1ccccc1OC`, with 4640 (inactive). To `CCS(=O)(=O)C1=NSC2=NC(=O)/C(=C\c3ccc(OS(=O)(=O)c4ccccc4)cc3)C(=N)N21` belongs 4230 (inactive); to `Cc1c(C(=O)NNC(=O)c2ccncc2)oc2ccccc12`, 6810 (inactive).

For `COC(=O)c1sccc1N/N=C(\C)c1ccc(F)c(Cl)c1`, the fluorescence intensity is 22300 (active). To `CC(=O)Nc1ccc(S(=O)(=O)NC2(C(F)(F)F)C(=O)Nc3c2c(=O)[nH]c(=O)n3Cc2ccccc2)cc1` (stereo not drawn) belongs 2630 (inactive). Then `C=C(C)Cn1c(N2CCN(CC)CC2)nc2c1c(=O)[nH]c(=O)n2C`, with 4600 (inactive); and `O=C(CN1CCSCC1)N/N=C/c1ccc(F)cc1F`, with 23700 (active). With `O=C(NC(c1ccc(Cl)cc1)c1cnccn1)C1CCN(Cc2ccc(Cl)cc2)CC1` (stereo not drawn), the fluorescence intensity is 4620 (inactive). For `CSc1ccc(CCNC(=O)CS(=O)(=O)Cc2nc(-c3ccccc3F)oc2C)cc1`, the fluorescence intensity was 5680 (inactive). Turning to `C/C(COc1ccccc1)=N\NC(=O)c1nnn(-c2nonc2N)c1-c1ccc(C)cc1`, the fluorescence intensity is 2830 (inactive). Then `CCn1c(CC(=O)Nc2ccccc2)nnc1SCC(=O)N1CCOCC1`, with 6500 (inactive); and `O=C(C1CCCO1)N(c1ccc(F)cc1)C1C=CS(=O)(=O)C1` (stereo not drawn), with 3830 (inactive); and `CC1COC2C(O1)N(S(C)(=O)=O)CCN2S(C)(=O)=O` (stereo not drawn), with 25700 (active). For `COc1ccc(CC(=O)NCc2nnc(SCC(=O)Nc3nccs3)n2C)cc1`, the fluorescence intensity is 4710 (inactive).

Consider `C=CCn1c(N)cc(=O)nc1SCC(=O)Nc1cccc2ccccc12`, for which the fluorescence intensity is 4460 (inactive).

In the case of `Cc1ccc(NS(=O)(=O)c2c(C)[nH]c(=O)[nH]c2=O)cc1C`, the fluorescence intensity is 10900 (inactive). For the compound `COc1ccccc1N1CCN(S(=O)(=O)c2ccc3c(c2)NC(=O)CS3)CC1`, the fluorescence intensity was 5880 (inactive). To `O=C(CC(NCCN1CCOCC1)C(=O)O)Nc1cccc(Cl)c1` (stereo not drawn) belongs 3410 (inactive); to `CCOc1cccc(-c2nn3c(-c4ccccn4)nnc3s2)c1`, 16800 (active); to `Cc1ccc(S(=O)(=O)CCC(=O)OCC(=O)NCCc2ccc(S(N)(=O)=O)cc2)cc1`, 5910 (inactive).

`COc1ccc(S(=O)(=O)N2CCCC2)c(C)c1C`: the fluorescence intensity was 16000 (inactive). Regarding `COCCn1nnnc1CN1CCC(NC(=O)Nc2cccc(OC)c2)CC1`, the fluorescence intensity was 24600 (active).

On to `O=C(CSc1nnc(-c2c[nH]c3ccccc23)o1)c1ccccc1`, for which the fluorescence intensity was 7930 (inactive). For the compound `CC(C)CCn1c(CN(C)Cc2ccccc2)nc2c1c(=O)n(C)c(=O)n2C`, the fluorescence intensity was 21400 (active).

Consider `COCCN1C(=O)N(c2ccc(Cl)cc2)C(=O)C1CC(=O)Nc1cc(OC)cc(OC)c1` (stereo not drawn), for which the fluorescence intensity is 3750 (inactive). To `Cc1cc(C)c2cc(CN(Cc3cccs3)Cc3nnnn3CC3CCCO3)c(=O)[nH]c2c1` (stereo not drawn) belongs 11000 (inactive); to `CCOc1ccc(C(=O)COC(=O)c2ccc(-n3cnnn3)cc2)cc1`, 5640 (inactive); to `Nc1nc2c(ncn2[C@@H]2O[C@H](CNCc3ccc(OCCCN4CCOCC4)cc3)[C@@H](O)[C@H]2O)c(=O)[nH]1`, 6030 (inactive). Then `CCN(CC)c1ccc(NC(=O)CN2C(=O)NC3(CCc4ccccc43)C2=O)cc1` (stereo not drawn), with 8580 (inactive); and `CCn1c(=O)cc(SCC(=O)NCCC2=CCCCC2)c2ccccc21`, with 2540 (inactive). Then `O=C(Nc1ccc(Cl)cc1)c1csc([C@@H]2O[C@H](CO)[C@H](O)[C@H](O)[C@H]2O)n1`, with 3610 (inactive).

Turning to `COc1ncnc2sc3c(c12)CCCC3`, the fluorescence intensity was 23600 (active).

`O=C1C(C=NCC2CCCO2)=C(O)c2ccccc21` (stereo not drawn): the fluorescence intensity was 21000 (active). Consider `FC(F)(F)COc1nc(N2CCCCC2)nc(N2CCNCC2)n1`, for which the fluorescence intensity was 2450 (inactive). Then `O=C(Cn1cc(C(F)(F)F)ccc1=O)N/N=C/c1ccc(Cl)cc1Cl`, with 1980 (inactive); and `O=C(NCC1CCCO1)C(C(=O)c1ccccc1)n1cc(Cl)ccc1=O` (stereo not drawn), with 19700 (active).

Take `CCOC(=O)[C@H]1[C@H]2COc3ccc(Cl)cc3[C@@H]2N2C(=O)c3cc(C)ccc3NC(=O)[C@@]12C`: the fluorescence intensity was 3320 (inactive). Then `Cn1c(=O)cc(OCCCC(=O)N2CCN(Cc3ccc4c(c3)OCO4)CC2)c2ccccc21`, with 9010 (inactive); and `Cn1c(=O)c2c(nc(Br)n2CCSc2nc3ccccc3o2)n(C)c1=O`, with 20900 (active); and `CCC(=O)OCc1c(C(F)(F)F)nn(C)c1Oc1cccc(C(F)(F)F)c1`, with 18100 (active). Then `C/C(=N\O)C1(C)N(O)C(C)(C)C(c2ccc(Br)cc2)=[N+]1[O-]` (stereo not drawn), with 25600 (active).

Source of the values: PubChem BioAssay AID624483 (NMMLSC, 2012).
